# According to PubChem BioAssay AID1508601 (ICCB-Longwood Screening Facility, Harvard Medical School, 2020):
# “And” between values parts separate entries of the source, which are not always exact repeats. Equal entries are not always repeated. Among all 5,700 compounds or so, about 85 (1%) were called active. Cut-off read from the data, not from the text of the source: active = p53-positive nuclei above about 36% (passing the limit was not always enough); inactive = the rest. The list comes from a sample in which actives are over-represented; it also holds similar structures and randomly drawn compounds.
# How the values were obtained:
# [1] = nuclear p53 accumulation, HPV+ cells – imaging, p53-positive nuclei imaging, 24 h, 48 h (AID 1508601); settings: 24/48 h
# [2] = molecular target: Cellular tumor antigen p53 (Homo sapiens) (UniProt P04637); assay: as above; settings: 24/48 h, stronger effect = higher value
# Chain of Cellular tumor antigen p53 (Homo sapiens) (P04637 whole entry, looked up): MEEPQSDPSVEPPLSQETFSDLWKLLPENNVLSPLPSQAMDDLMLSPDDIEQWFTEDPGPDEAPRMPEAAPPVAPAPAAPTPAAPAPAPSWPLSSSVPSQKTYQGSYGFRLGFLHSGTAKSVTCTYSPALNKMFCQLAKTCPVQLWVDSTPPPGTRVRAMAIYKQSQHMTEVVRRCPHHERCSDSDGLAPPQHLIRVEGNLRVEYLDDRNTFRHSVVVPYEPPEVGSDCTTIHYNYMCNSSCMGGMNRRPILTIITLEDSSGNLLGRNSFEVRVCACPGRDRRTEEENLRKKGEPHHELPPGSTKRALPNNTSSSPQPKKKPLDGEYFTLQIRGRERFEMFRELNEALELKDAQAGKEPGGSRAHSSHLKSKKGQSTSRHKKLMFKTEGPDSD
# [3] = measured here: cell number at 24 h, Library stock concentration: 80 uM
# [4] = measured here: cell number at 24 h, Library stock concentration: 400 uM
# [5] = measured here: cell number at 24 h, Library stock concentration: 2 mM
# [6] = measured here: cell number at 24 h, Library stock concentration: 3.33 mM
# [7] = measured here: cell number at 24 h, Library stock concentration: 10 mM
# [8] = measured here: cell number at 48 h, Library stock concentration: 80 uM
# [9] = measured here: cell number at 48 h, Library stock concentration: 400 uM
# [10] = measured here: cell number at 48 h, Library stock concentration: 2 mM
# [11] = measured here: cell number at 48 h, Library stock concentration: 3.33 mM
# [12] = measured here: cell number at 48 h, Library stock concentration: 10 mM
# [13] = Library stock concentration: 80 uM
# [14] = Library stock concentration: 400 uM
# [15] = Library stock concentration: 2 mM
# [16] = Library stock concentration: 3.33 mM
# [17] = Library stock concentration: 10 mM
# [18] = measured here: p53 positive nuclei at 24 h, Library stock concentration: 80 uM
# [19] = measured here: p53 positive nuclei at 24 h, Library stock concentration: 400 uM
# [20] = measured here: p53 positive nuclei at 24 h, Library stock concentration: 2 mM
# [21] = measured here: p53 positive nuclei at 24 h, Library stock concentration: 3.33 mM
# [22] = measured here: p53 positive nuclei at 24 h, Library stock concentration: 10 mM
# [23] = measured here: cell number at 24 h, concentration not given here
# [24] = measured here: cell number at 48 h, concentration not given here
# [25] = measured here: p53 positive nuclei at 24 h, concentration not given here
smiles,measurement,setting,value
Cc1ncc(-c2ccnc(Nc3ccc(S(C)(=O)=O)cc3)n2)n1C(C)C,"nuclei count, normalised",[1]; [3],104% and 73.6%
same,"nuclei count, normalised",[1]; [4],100% and 83.3%
same,"nuclei count, normalised",[1]; [5],54.9% and 60.1%
same,"nuclei count, normalised",[1]; [6],46.1%
same,"nuclei count, normalised",[1]; [7],36.9% and 37.6%
same,"nuclei count, normalised",[1]; [8],105% and 49.6%
same,"nuclei count, normalised",[1]; [9],89.2% and 61.2%
same,"nuclei count, normalised",[1]; [10],24.1% and 33.6%
same,"nuclei count, normalised",[1]; [11],23%
same,"nuclei count, normalised",[1]; [12],21.8% and 24.6%
same,"p53-positive nuclei, normalised",[2]; [13],0.106% (inactive) and 10.7% (inactive)
same,"p53-positive nuclei, normalised",[2]; [14],0.447% (inactive) and 4.11% (inactive)
same,"p53-positive nuclei, normalised",[2]; [15],57.6% (inactive) and 42.9% (inactive)
same,"p53-positive nuclei, normalised",[2]; [16],60.3% (active)
same,"p53-positive nuclei, normalised",[2]; [17],50.8% (inactive) and 49.9% (inactive)
same,"p53-positive nuclei, normalised",[2]; [18],0.00746% and 0.944%
same,"p53-positive nuclei, normalised",[2]; [19],0.0769% and 0.14%
same,"p53-positive nuclei, normalised",[2]; [20],34.6% and 11.8%
same,"p53-positive nuclei, normalised",[2]; [21],32.5%
same,"p53-positive nuclei, normalised",[2]; [22],15.1% and 13.6%
Cc1nn(C)c(C)c1-c1ccnc(NCC(C)Oc2cccnc2)n1 (configuration not stated),"nuclei count, normalised",[1]; [23],103%
same,"nuclei count, normalised",[1]; [24],101%
same,"p53-positive nuclei, normalised",[2]; concentration not given here,-0.151% (inactive)
same,"p53-positive nuclei, normalised",[2]; [25],-0.079%
COc1cc(-c2cccc(C)c2C)nc(N)n1,"nuclei count, normalised",[1]; [23],87.1%
same,"nuclei count, normalised",[1]; [24],74.8%
same,"p53-positive nuclei, normalised",[2]; concentration not given here,0.587% (inactive)
same,"p53-positive nuclei, normalised",[2]; [25],0.226%
CN(CC1COc2ccccc2O1)C(=O)Nc1nncs1 (configuration not stated),"nuclei count, normalised",[1]; [23],103%
same,"nuclei count, normalised",[1]; [24],104%
same,"p53-positive nuclei, normalised",[2]; concentration not given here,-0.215% (inactive)
same,"p53-positive nuclei, normalised",[2]; [25],-0.0697%
O=C1NCCCc2c1oc1ccc(O)cc21,"nuclei count, normalised",[1]; [3],99.3%
same,"nuclei count, normalised",[1]; [4],92.2%
same,"nuclei count, normalised",[1]; [5],96.6%
same,"nuclei count, normalised",[1]; [7],89.4%
same,"nuclei count, normalised",[1]; [8],104%
same,"nuclei count, normalised",[1]; [9],99.1%
same,"nuclei count, normalised",[1]; [10],99.6%
same,"nuclei count, normalised",[1]; [12],98.7%
same,"p53-positive nuclei, normalised",[2]; [13],-0.0796% (inactive)
same,"p53-positive nuclei, normalised",[2]; [14],-0.0299% (inactive)
same,"p53-positive nuclei, normalised",[2]; [15],0.259% (inactive)
same,"p53-positive nuclei, normalised",[2]; [17],0.273% (inactive)
same,"p53-positive nuclei, normalised",[2]; [18],-0.0621%
same,"p53-positive nuclei, normalised",[2]; [19],-0.105%
same,"p53-positive nuclei, normalised",[2]; [20],0.32%
same,"p53-positive nuclei, normalised",[2]; [22],0.126%
O=C1NCCSc2c1sc1ccc(O)cc21,"nuclei count, normalised","[1]; measured here: cell number at 24 h, Library stock concentration: 46 uM",111%
same,"nuclei count, normalised","[1]; measured here: cell number at 24 h, Library stock concentration: 278 uM",108%
same,"nuclei count, normalised","[1]; measured here: cell number at 24 h, Library stock concentration: 1.67 mM",101%
same,"nuclei count, normalised",[1]; [7],56.1%
same,"nuclei count, normalised","[1]; measured here: cell number at 48 h, Library stock concentration: 46 uM",110%
same,"nuclei count, normalised","[1]; measured here: cell number at 48 h, Library stock concentration: 278 uM",113%
same,"nuclei count, normalised","[1]; measured here: cell number at 48 h, Library stock concentration: 1.67 mM",113%
same,"nuclei count, normalised",[1]; [12],36.9%
same,"p53-positive nuclei, normalised",[2]; Library stock concentration: 46 uM,-0.0208% (inactive)
same,"p53-positive nuclei, normalised",[2]; Library stock concentration: 278 uM,-0.288% (inactive)
same,"p53-positive nuclei, normalised",[2]; Library stock concentration: 1.67 mM,0.37% (inactive)
same,"p53-positive nuclei, normalised",[2]; [17],60.9% (active)
same,"p53-positive nuclei, normalised","[2]; measured here: p53 positive nuclei at 24 h, Library stock concentration: 46 uM",0.0309%
same,"p53-positive nuclei, normalised","[2]; measured here: p53 positive nuclei at 24 h, Library stock concentration: 278 uM",-0.0893%
same,"p53-positive nuclei, normalised","[2]; measured here: p53 positive nuclei at 24 h, Library stock concentration: 1.67 mM",0.2%
same,"p53-positive nuclei, normalised",[2]; [22],4.05%
CCCCCCCCCCCCCCCCOC[C@H](CO)OC(C)=O,"nuclei count, normalised",[1]; [23],97.1%
same,"nuclei count, normalised",[1]; [24],102%
same,"p53-positive nuclei, normalised",[2]; concentration not given here,-0.0599% (inactive)
same,"p53-positive nuclei, normalised",[2]; [25],0.0467%
COc1ccc2nc3ccc(OC)cc3c(SCCCN)c2c1,"nuclei count, normalised",[1]; [3],111%
same,"nuclei count, normalised",[1]; [4],114%
same,"nuclei count, normalised",[1]; [5],103%
same,"nuclei count, normalised",[1]; [7],81.6%
same,"nuclei count, normalised",[1]; [8],119%
same,"nuclei count, normalised",[1]; [9],115%
same,"nuclei count, normalised",[1]; [10],109%
same,"nuclei count, normalised",[1]; [12],90.5%
same,"p53-positive nuclei, normalised",[2]; [13],-0.0602% (inactive)
same,"p53-positive nuclei, normalised",[2]; [14],-0.0191% (inactive)
same,"p53-positive nuclei, normalised",[2]; [15],-0.0521% (inactive)
same,"p53-positive nuclei, normalised",[2]; [17],0.61% (inactive)
same,"p53-positive nuclei, normalised",[2]; [18],-0.00591%
same,"p53-positive nuclei, normalised",[2]; [19],-0.136%
same,"p53-positive nuclei, normalised",[2]; [20],0.00172%
same,"p53-positive nuclei, normalised",[2]; [22],0.819%
CC(=O)Nc1ccc(C(=O)Nc2ccccc2N)cc1,"nuclei count, normalised",[1]; [6],92.6%
same,"nuclei count, normalised",[1]; [11],89.8%
same,"p53-positive nuclei, normalised",[2]; [16],0.127% (inactive)
same,"p53-positive nuclei, normalised",[2]; [21],-0.311%
CC(C)[C@H](C(=O)Nc1ccc(C(=O)NO)cc1)c1ccccc1,"nuclei count, normalised",[1]; [23],80%
same,"nuclei count, normalised",[1]; [24],65.6%
same,"p53-positive nuclei, normalised",[2]; concentration not given here,9.18% (inactive)
same,"p53-positive nuclei, normalised",[2]; [25],17.4%
